# Laboratory results reported in ChEMBL document CHEMBL1961873, “Compounds: GSK PKIS; Assays: Nanosyn kinase panel” (2012).
# Legend:
# [1] = biological target: MAP/microtubule affinity-regulating kinase 3 (Homo sapiens) (UniProt P27448); details: at 1 µM;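 also: reported values are averaged percent inhibition of MARK3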
# [2] = biological target: T1, MAP/microtubule affinity-regulating kinase 4 (Homo sapiens) (UniProt Q96L34); details: at 0.1 µM
# T1 sequence (whole entry): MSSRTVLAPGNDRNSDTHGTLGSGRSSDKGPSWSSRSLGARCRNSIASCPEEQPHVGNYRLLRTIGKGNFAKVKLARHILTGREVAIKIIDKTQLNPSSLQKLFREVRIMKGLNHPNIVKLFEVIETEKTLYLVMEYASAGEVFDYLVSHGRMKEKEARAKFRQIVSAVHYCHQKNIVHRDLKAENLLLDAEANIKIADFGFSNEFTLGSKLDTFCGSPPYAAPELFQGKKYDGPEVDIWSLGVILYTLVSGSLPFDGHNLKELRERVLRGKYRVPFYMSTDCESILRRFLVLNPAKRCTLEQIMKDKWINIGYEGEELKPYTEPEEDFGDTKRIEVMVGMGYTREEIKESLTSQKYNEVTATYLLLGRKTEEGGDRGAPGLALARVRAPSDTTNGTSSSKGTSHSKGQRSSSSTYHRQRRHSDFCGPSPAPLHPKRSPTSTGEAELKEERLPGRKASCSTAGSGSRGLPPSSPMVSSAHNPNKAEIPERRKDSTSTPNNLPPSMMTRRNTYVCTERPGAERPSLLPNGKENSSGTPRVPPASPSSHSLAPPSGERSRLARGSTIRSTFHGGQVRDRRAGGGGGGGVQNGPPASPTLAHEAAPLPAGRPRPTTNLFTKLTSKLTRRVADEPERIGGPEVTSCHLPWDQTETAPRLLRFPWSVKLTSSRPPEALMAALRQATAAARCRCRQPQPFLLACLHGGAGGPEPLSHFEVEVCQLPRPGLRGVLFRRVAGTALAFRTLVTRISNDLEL
# [3] = biological target: T1, MAP/microtubule affinity-regulating kinase 4 (Homo sapiens); details: at 1 µM
# [4] = biological target: Maternal embryonic leucine zipper kinase (Homo sapiens) (UniProt Q14680); details: at 0.1 µM
# [5] = biological target: Maternal embryonic leucine zipper kinase (Homo sapiens) (UniProt Q14680); details: at 1 µM
# [6] = biological target: MAP kinase-interacting serine/threonine-protein kinase 1 (Homo sapiens) (UniProt Q9BUB5); details: at 0.1 µM
# [7] = biological target: MAP kinase-interacting serine/threonine-protein kinase 1 (Homo sapiens) (UniProt Q9BUB5); details: at 1 µM
# [8] = biological target: MAP kinase-interacting serine/threonine-protein kinase 2 (Homo sapiens) (UniProt Q9HBH9); details: at 0.1 µM
# [9] = biological target: MAP kinase-interacting serine/threonine-protein kinase 2 (Homo sapiens) (UniProt Q9HBH9); details: at 1 µM
# [10] = biological target: Serine/threonine-protein kinase MARK2 (Homo sapiens) (UniProt Q7KZI7); details: at 0.1 µM
# [11] = biological target: Serine/threonine-protein kinase MARK2 (Homo sapiens) (UniProt Q7KZI7); details: at 1 µM
# [12] = biological target: PAS domain-containing serine/threonine-protein kinase (Homo sapiens) (UniProt Q96RG2); details: at 0.1 µM
# [13] = biological target: PAS domain-containing serine/threonine-protein kinase (Homo sapiens) (UniProt Q96RG2); details: at 1 µM
# [14] = biological target: Phosphorylase b kinase gamma catalytic chain, skeletal muscle/heart isoform (Homo sapiens) (UniProt Q16816); details: at 0.1 µM
# [15] = biological target: Phosphorylase b kinase gamma catalytic chain, skeletal muscle/heart isoform (Homo sapiens) (UniProt Q16816); details: at 1 µM
# [16] = biological target: T2, Phosphorylase b kinase gamma catalytic chain, liver/testis isoform (Homo sapiens) (UniProt P15735); details: at 0.1 µM
# T2 sequence (whole entry): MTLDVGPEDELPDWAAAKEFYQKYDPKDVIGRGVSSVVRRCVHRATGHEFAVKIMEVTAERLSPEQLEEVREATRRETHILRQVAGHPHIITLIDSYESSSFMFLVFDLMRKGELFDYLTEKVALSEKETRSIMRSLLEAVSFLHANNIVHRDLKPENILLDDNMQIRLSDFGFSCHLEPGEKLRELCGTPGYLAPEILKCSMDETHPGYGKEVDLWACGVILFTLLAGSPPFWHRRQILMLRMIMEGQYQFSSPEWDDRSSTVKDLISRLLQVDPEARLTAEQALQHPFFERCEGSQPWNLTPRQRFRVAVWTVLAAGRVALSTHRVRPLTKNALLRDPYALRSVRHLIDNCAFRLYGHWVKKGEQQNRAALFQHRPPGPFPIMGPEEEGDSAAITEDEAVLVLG
# [17] = biological target: T2, Phosphorylase b kinase gamma catalytic chain, liver/testis isoform (Homo sapiens); details: at 1 µM
# [18] = biological target: Serine/threonine-protein kinase pim-1 (Homo sapiens) (UniProt P11309); details: at 0.1 µM
# [19] = biological target: Serine/threonine-protein kinase pim-1 (Homo sapiens) (UniProt P11309); details: at 1 µM
# [20] = biological target: Serine/threonine-protein kinase pim-2 (Homo sapiens) (UniProt Q9P1W9); details: at 0.1 µM;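 also: reported value is the mean percent inhibition of PIM2, measured in the GSK PKIS kinase inhibitor set screen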
# Sequence of Serine/threonine-protein kinase pim-2 (Homo sapiens) (Q9P1W9 whole entry, looked up): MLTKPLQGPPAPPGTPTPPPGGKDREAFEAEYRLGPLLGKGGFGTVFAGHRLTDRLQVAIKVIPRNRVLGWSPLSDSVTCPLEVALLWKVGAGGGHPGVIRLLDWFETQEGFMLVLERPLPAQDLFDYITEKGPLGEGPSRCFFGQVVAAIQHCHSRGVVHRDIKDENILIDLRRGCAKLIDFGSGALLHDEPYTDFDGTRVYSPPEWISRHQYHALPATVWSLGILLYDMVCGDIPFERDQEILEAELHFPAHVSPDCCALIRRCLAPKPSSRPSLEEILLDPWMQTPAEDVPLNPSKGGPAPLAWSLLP
# Sequence of Serine/threonine-protein kinase MARK2 (Homo sapiens) (Q7KZI7 whole entry, the tested form may be a part): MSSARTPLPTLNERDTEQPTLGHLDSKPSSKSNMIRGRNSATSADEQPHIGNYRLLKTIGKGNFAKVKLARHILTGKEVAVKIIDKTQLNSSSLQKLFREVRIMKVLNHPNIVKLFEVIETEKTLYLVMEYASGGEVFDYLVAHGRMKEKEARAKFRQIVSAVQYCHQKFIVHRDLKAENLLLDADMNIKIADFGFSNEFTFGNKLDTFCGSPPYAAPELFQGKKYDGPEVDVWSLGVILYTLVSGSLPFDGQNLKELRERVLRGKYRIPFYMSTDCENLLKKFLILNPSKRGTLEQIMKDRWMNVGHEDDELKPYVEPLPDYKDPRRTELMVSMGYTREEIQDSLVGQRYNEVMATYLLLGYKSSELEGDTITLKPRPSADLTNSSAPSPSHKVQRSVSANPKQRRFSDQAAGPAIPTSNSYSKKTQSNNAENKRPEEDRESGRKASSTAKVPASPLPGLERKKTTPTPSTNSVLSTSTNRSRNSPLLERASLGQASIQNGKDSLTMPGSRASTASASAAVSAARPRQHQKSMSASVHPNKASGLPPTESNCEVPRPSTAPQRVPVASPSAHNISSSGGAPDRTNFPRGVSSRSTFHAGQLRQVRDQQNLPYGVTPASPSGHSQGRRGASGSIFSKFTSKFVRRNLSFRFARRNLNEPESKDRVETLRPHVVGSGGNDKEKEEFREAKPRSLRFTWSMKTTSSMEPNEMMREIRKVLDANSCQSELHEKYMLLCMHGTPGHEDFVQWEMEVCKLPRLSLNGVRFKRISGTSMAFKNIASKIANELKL
# Sequence of MAP/microtubule affinity-regulating kinase 3 (Homo sapiens) (P27448 whole entry, looked up): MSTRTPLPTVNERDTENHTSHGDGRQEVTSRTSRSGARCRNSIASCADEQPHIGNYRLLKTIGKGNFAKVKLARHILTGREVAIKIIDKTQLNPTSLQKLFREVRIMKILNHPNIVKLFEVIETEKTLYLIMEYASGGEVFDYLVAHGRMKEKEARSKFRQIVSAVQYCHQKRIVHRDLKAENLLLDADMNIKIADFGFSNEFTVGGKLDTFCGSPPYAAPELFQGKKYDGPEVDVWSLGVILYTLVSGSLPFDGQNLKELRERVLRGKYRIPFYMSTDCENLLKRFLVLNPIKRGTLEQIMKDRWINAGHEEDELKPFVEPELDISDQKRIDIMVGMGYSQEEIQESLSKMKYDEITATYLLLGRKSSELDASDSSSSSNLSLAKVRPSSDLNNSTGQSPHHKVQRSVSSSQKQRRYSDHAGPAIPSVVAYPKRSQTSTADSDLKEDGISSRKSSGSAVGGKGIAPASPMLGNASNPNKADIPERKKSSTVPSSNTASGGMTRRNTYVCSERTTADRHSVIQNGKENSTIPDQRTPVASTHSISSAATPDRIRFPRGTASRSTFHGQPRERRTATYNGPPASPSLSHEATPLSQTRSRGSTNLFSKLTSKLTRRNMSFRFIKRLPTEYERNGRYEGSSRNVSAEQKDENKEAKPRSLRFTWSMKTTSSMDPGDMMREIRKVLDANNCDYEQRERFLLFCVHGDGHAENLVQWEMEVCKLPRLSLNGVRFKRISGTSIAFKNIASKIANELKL
# Sequence of Serine/threonine-protein kinase pim-1 (Homo sapiens) (P11309 whole entry, looked up): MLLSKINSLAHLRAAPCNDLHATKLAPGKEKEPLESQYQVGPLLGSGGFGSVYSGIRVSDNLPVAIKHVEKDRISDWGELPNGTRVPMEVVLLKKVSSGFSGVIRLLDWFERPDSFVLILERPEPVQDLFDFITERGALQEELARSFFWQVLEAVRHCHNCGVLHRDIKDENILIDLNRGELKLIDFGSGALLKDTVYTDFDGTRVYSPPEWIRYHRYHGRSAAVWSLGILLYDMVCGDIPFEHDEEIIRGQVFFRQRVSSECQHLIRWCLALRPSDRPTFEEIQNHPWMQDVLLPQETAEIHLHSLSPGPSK
# Sequence of Phosphorylase b kinase gamma catalytic chain, skeletal muscle/heart isoform (Homo sapiens) (Q16816 whole entry, looked up, canonical isoform): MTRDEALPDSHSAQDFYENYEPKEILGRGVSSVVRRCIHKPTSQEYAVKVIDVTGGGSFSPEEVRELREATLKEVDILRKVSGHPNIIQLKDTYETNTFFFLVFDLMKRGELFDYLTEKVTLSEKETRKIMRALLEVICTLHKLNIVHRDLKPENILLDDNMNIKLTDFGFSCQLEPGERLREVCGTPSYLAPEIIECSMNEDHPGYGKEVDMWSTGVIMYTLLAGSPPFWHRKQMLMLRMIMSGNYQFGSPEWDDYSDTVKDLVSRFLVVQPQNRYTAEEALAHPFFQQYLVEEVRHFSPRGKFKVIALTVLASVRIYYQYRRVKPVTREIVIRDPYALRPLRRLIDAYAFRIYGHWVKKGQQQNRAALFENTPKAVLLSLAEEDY
# Sequence of MAP kinase-interacting serine/threonine-protein kinase 1 (Homo sapiens) (Q9BUB5 whole entry, looked up): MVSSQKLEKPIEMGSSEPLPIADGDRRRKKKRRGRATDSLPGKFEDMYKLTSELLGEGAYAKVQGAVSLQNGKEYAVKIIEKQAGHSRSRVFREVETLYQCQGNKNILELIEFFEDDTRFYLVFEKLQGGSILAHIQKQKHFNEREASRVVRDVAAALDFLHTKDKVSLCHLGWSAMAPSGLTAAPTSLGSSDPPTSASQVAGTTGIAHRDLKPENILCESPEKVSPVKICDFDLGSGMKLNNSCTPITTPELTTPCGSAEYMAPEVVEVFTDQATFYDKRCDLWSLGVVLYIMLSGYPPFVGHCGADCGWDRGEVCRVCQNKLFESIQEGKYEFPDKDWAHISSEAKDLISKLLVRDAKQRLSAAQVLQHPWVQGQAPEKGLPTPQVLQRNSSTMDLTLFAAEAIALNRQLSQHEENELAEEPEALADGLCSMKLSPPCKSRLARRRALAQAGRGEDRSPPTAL
# Sequence of MAP kinase-interacting serine/threonine-protein kinase 2 (Homo sapiens) (Q9HBH9 whole entry, looked up): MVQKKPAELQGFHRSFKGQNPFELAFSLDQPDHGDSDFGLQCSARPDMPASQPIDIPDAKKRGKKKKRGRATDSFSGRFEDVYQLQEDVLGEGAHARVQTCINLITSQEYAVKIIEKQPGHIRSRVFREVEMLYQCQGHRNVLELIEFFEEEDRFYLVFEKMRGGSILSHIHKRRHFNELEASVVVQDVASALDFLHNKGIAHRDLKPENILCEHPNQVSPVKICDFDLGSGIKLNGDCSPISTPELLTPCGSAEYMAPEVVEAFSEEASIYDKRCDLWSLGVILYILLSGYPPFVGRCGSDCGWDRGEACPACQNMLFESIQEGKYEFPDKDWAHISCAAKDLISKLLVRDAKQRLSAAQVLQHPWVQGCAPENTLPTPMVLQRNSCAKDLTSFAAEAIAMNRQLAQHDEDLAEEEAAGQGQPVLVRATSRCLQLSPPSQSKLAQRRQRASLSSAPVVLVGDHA
# Sequence of PAS domain-containing serine/threonine-protein kinase (Homo sapiens) (Q96RG2 whole entry, the tested form may be a part, canonical isoform): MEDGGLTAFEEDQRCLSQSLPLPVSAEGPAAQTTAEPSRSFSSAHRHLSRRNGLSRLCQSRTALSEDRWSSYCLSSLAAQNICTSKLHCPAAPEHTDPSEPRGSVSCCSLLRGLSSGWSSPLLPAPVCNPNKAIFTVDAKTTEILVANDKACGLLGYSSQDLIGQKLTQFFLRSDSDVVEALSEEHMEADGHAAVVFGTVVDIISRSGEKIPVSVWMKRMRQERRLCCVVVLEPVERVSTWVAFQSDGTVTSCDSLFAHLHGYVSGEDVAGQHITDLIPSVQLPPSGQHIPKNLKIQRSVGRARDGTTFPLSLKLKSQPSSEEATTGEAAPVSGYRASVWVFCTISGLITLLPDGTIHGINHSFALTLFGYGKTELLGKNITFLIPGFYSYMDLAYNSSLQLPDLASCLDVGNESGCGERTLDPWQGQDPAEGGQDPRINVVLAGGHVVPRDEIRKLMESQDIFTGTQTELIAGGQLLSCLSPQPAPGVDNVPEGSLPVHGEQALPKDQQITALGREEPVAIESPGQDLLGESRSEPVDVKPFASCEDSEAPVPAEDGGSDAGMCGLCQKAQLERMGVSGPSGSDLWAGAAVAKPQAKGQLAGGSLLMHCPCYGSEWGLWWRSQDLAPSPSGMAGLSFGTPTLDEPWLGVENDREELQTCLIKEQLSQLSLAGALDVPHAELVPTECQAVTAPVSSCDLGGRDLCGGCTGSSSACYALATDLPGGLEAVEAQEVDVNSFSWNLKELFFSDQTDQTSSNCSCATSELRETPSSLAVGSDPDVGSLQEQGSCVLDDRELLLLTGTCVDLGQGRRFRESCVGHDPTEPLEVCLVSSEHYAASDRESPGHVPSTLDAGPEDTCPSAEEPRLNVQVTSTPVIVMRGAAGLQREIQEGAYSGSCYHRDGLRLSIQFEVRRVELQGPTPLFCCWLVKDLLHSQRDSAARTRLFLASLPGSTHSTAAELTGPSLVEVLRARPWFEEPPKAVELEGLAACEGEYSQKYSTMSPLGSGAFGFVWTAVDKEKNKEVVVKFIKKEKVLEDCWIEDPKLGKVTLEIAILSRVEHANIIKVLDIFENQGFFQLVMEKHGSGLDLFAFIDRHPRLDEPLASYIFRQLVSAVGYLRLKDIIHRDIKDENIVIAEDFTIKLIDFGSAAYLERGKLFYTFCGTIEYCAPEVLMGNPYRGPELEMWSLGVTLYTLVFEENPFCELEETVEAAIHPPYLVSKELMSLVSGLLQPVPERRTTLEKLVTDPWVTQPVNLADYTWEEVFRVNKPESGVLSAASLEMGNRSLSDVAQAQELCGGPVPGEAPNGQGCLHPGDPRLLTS
Compound,inhibition [1] [%],inhibition [2] [%],inhibition [3] [%],inhibition [4] [%],inhibition [5] [%],inhibition [6] [%],inhibition [7] [%],inhibition [8] [%],inhibition [9] [%],inhibition [10] [%],inhibition [11] [%],inhibition [12] [%],inhibition [13] [%],inhibition [14] [%],inhibition [15] [%],inhibition [16] [%],inhibition [17] [%],inhibition [18] [%],inhibition [19] [%],inhibition [20] [%]
CS(=O)(=O)CCNCc1coc(-c2ccc3ncnc(Nc4ccc(OCc5ccccc5)cc4)c3c2)c1,3.7,1.75,1.07,3.52,6.96,3.46,9.67,3.42,14.1,-0.55,2.39,0.45,0.89,2.33,6.25,3.94,3.59,1.45,1.25,-0.56
FC(F)(F)c1cccc(-c2nn3ncccc3c2-c2ccnc(Nc3ccc4c(c3)OCCO4)n2)c1,3.45,0.66,1.99,1.43,4.99,1.74,3.33,0.83,1.61,-1.11,1.86,0.04,-1.92,-0.01,2.06,1.75,0.4,0.41,0.7,-0.06
CN(C)CCOc1ccc(-c2nc(-c3ccncc3)c(-c3ccc4c(c3)CC/C4=N\O)[nH]2)cc1,4.44,0.44,2.12,1.61,3.61,1.3,7.41,1.42,5.3,1.34,0.92,-0.26,0.36,1.18,7.7,3.65,5.28,1.13,1.48,-0.23
